# T cruzi growth-1: T. cruzi intracellular proliferation inhibitors, primary screen, cell-based, beta-gal Tulahuen parasites, NIH3T3 host, luminescence. T. cruzi beta-gal in NIH3T3, GalScreen luminescence, 90 h. inhibition, % at 8.34 µM. actives 5.9% (n = 77,000). AID 624255, 2012;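 active means mean inhibition above about 93%, with at least 55% of replicates each passing it, limit read from the data, passing the limit was not always enough; inconclusive means only one of those two conditions holds; inactive means neither condition holds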
# C diff growth: C. difficile growth inhibitors, primary screen, HTS. Clostridium difficile clinical isolate growth, OD600, 24 h; stronger effect = lower value. growth activity, negative = inhibition, % at 16 µg/mL (by protocol). actives 0.25% (n = 86,000). AID 1259249, 2017;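 active means mean growth activity at or below -80% and every replicate also at or below -80%; inconclusive means mean at or below -80% but some replicate above -80%; inactive means mean growth activity above -80%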
# Pf Dd2 growth: P. falciparum Dd2 growth inhibitors, primary screen, SYBR Green fluorescence, single dose replicates; 72 h; stronger effect = lower value; activity change, % at 10 µM; actives 2.3% (n = 94,000); AID 1159554, 2015; in the data active means activity change below about -80%; inconclusive means no clear call, values can overlap the other calls
# T cruzi growth-2: T. cruzi intracellular proliferation inhibitors, confirmation, cell-based, NIH3T3 host, beta-gal parasite, luminescence, cherry-pick | shares compounds with T cruzi growth-1 | inhibition, % at 8.35 µM | actives 72% (n = 5,600) | T. cruzi beta-gal in NIH3T3, GalScreen luminescence, 90 h;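 active means mean replicate inhibition above about 95% and at least 55% of replicates individually reaching it, limit read from the data; inconclusive means only one of the two criteria is met; inactive means neither criterion is met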
# T cruzi growth-3: inhibitors of intracellular T. cruzi replication, confirmation, NIH3T3 host cells, beta-gal parasites, cherry-pick, set 2; shares compounds with T cruzi growth-1; T. cruzi beta-gal in NIH3T3, GalScreen luminescence, 90 h; inhibition, % at 2.09 µM; actives 21% (n = 5,600);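 active means mean inhibition above about 95%, with at least 55% of replicates also reaching it, limit read from the data; inconclusive means meets just one of the two conditions; inactive means meets neither condition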
# 3T3 cytotox: cytotoxicity in mouse NIH/3T3 fibroblasts, confirmation, cytotoxicity control for T. cruzi proliferation inhibitor project, cell-based, cherry-pick, single point. shares compounds with T cruzi growth-1. NIH/3T3 viability, CellTiter-Glo ATP luminescence, 90 h. cytotoxicity (signal decrease), % at 8.35 µM. actives 14% (n = 5,600). AID 651742, 2012;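 active means mean signal decrease across replicates above about 35% based on untreated-well scatter, with enough replicates individually passing, limit read from the data; inconclusive means no rule stated though some were filed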
# 3T3 cytotox 2: NIH/3T3 fibroblast cytotoxicity, confirmation, cytotoxicity control, cell-based, cherry-pick, single point, set 2; AID 651744, 2012; shares compounds with T cruzi growth-1; actives 56% (n = 5,600); NIH/3T3 viability, CellTiter-Glo ATP luminescence, 90 h; inhibition, % at 24.9 µM;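 active means mean loss of cell viability signal at or above a set limit, and enough replicates individually reaching it; inconclusive means meets only the mean limit or only the replicate share; inactive means meets neither condition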
# A number is an active result; i = inactive; ? = inconclusive; nt = no result shown. Rows were chosen to be rich in hits. Some 6.7% of all compounds tested hit in one or more screens of this group.
SMILES,T cruzi growth-1,C diff growth,Pf Dd2 growth,T cruzi growth-2,T cruzi growth-3,3T3 cytotox,3T3 cytotox 2
C[C@@H]1CN([C@H](C)CO)S(=O)(=O)c2ccc(-c3ccccc3)cc2O[C@H]1CN(C)Cc1cccc(F)c1,118,i,i,101,104,117,103
CCNC(=O)C[C@H]1CC[C@H]2[C@@H](COC[C@@H](O)CN2C(=O)Nc2ccc(Cl)c(Cl)c2)O1,i,nt,i,nt,nt,nt,nt
COc1ccc(CN(C)C[C@H]2OCCCC[C@H](C)Oc3ccc(NC(=O)Nc4ccc(C(F)(F)F)cc4)cc3C(=O)N([C@@H](C)CO)C[C@@H]2C)cc1,i,i,i,nt,nt,nt,nt
OC[C@@H]1[C@@H](c2ccc(/C=C/c3ccccc3)cc2)[C@@H]2CN(Cc3cncnc3)CCCCN12,i,i,i,nt,nt,nt,nt
C[C@@H]1CCCCO[C@@H](CN(C)C(=O)Nc2ccccc2)[C@H](C)CN([C@@H](C)CO)C(=O)c2cc(NC(=O)Cc3ccccc3)ccc2O1,i,nt,i,nt,nt,nt,nt
C[C@H](CO)N1C[C@H](C)[C@@H](CN(C)C(=O)Nc2ccc3c(c2)OCO3)Oc2ncc(-c3cncnc3)cc2C1=O,104,i,i,i,i,i,i
COc1ccc(NC(=O)N2CCCCN3[C@H](CO)[C@H](c4ccc(C5=CCCCC5)cc4)[C@@H]3C2)cc1,113.8,i,i,109.5,i,i,80.9
COc1ccccc1S(=O)(=O)N(C)C[C@@H]1Oc2cc(C#CCC(C)C)ccc2S(=O)(=O)N([C@H](C)CO)C[C@H]1C,103,i,-83,i,115,44,105
COc1ccc(CN2C[C@@H](C)[C@@H](OC)CN(C)C(=O)c3cc(NC(=O)c4nc5ccccc5s4)ccc3OC[C@@H]2C)cc1,nt,nt,i,nt,nt,nt,nt
C[C@H](CO)N1C[C@H](C)[C@H](CN(C)S(=O)(=O)c2ccc(F)cc2)Oc2ncc(C#Cc3ccc(C(F)(F)F)cc3)cc2C1=O,112,i,i,105,103,i,35
CCC(=O)Nc1ccc2c(c1)OC[C@H](C)N(CCC(F)(F)F)C[C@H](C)[C@@H](OC)CN(C)C2=O,nt,i,i,nt,nt,nt,nt
CCCN(C)C[C@@H]1Oc2ncc(Br)cc2C(=O)N([C@H](C)CO)C[C@H]1C,i,i,i,nt,nt,nt,nt
COc1ccccc1S(=O)(=O)N(C)C[C@@H]1Oc2cc(C#CCC(C)C)ccc2S(=O)(=O)N([C@@H](C)CO)C[C@@H]1C,?,i,-87,103,107,i,56
COCC(=O)N1CC[C@@H]2[C@H]1c1cc(-c3ccccc3)ccc1N(C)[C@H]2CO,105.4,i,i,102.4,i,i,i
C[C@H](CO)N1C[C@H](C)[C@H](CN(C)Cc2ccc(C(F)(F)F)cc2)Oc2ccc(NC(=O)Nc3cccc4ccccc34)cc2C1=O,i,i,i,nt,nt,nt,nt
C[C@@H]1CN([C@@H](C)CO)C(=O)c2cc(NC(=O)Nc3cccc4ccccc34)ccc2O[C@@H](C)CCCCO[C@@H]1CN(C)Cc1ccc2c(c1)OCO2,102,nt,-90,110,i,i,i
Cc1ccc(S(=O)(=O)N(C)C[C@@H]2Oc3ccc(NC(=O)NC4CCCCC4)cc3CC(=O)N([C@@H](C)CO)C[C@H]2C)cc1,i,i,i,nt,nt,nt,nt
COc1ccc2c3c(n(C)c2c1)[C@@H](CO)N(C)CC31CCN(S(C)(=O)=O)CC1,nt,i,i,nt,nt,nt,nt
CC(=O)N(C)C[C@H]1Oc2cc(C#CCC3CCCC3)ccc2S(=O)(=O)N([C@H](C)CO)C[C@H]1C,i,i,i,nt,nt,nt,nt
COc1ccc(S(=O)(=O)Nc2ccc3c(c2)C(=O)N([C@H](C)CO)C[C@@H](C)[C@@H](CN(C)C(=O)NC2CCCCC2)OCCCC[C@H](C)O3)cc1,i,i,i,nt,nt,nt,nt
COc1ccc(-c2ccc([C@H]3[C@@H](CO)N(C(=O)CN(C)C)[C@H]3C#N)cc2)cc1,105.1,i,i,108.5,i,i,?
C[C@H](CO)N1C[C@H](C)[C@@H](CN(C)S(=O)(=O)c2ccc(Cl)cc2)Oc2c(NS(C)(=O)=O)cccc2C1=O,i,i,i,nt,nt,nt,nt
CN(C)CCCNC(=O)C[C@H]1CC[C@@H]2[C@@H](COc3ccc(NC(=O)NC4CCCC4)cc3C(=O)N2C)O1,i,nt,i,nt,nt,nt,nt
N#C[C@H]1[C@H](c2ccc(C3=CCCC3)cc2)[C@H](CO)N1C(=O)C1CC1,102,i,i,96,i,i,i
C[C@H](CO)N1C[C@H](C)[C@@H](CN(C)C(=O)NC2CCCCC2)OCCCC[C@H](C)Oc2ccc(NC(=O)Nc3ccc(F)cc3)cc2C1=O,105.2,i,i,102.5,i,i,i
SMILES,T cruzi growth-1,C diff growth,Pf Dd2 growth,T cruzi growth-2,T cruzi growth-3,3T3 cytotox,3T3 cytotox 2
COc1ccc(C#Cc2ccc3c(c2)[C@H]2[C@H](CCN2C(=O)c2ccncc2)[C@@H](CO)N3)cc1,nt,i,i,nt,nt,nt,nt
C[C@@H]1CN([C@@H](C)CO)S(=O)(=O)c2ccc(-c3cccc(F)c3)cc2O[C@H]1CN(C)S(=O)(=O)c1ccccc1,121.6,i,i,99.4,106.1,58.2,49.2
COc1ccc(S(=O)(=O)N[C@@H]2CC[C@H](CCNC(=O)c3ccccc3F)O[C@@H]2CO)cc1,i,i,i,nt,nt,nt,nt
COc1ccc2c3c(n(C)c2c1)[C@H](CO)N(C(=O)c1ccc(F)cc1)CC31CCN(C)CC1,nt,i,i,nt,nt,nt,nt
C[C@@H]1CN([C@@H](C)CO)C(=O)c2cc(NS(=O)(=O)c3cccs3)ccc2O[C@@H](C)CCCCO[C@@H]1CN(C)Cc1ccc(C(F)(F)F)cc1,?,i,i,101.9,118.1,i,63.4
C[C@H]1CN([C@@H](C)CO)C(=O)c2ccccc2-c2ccccc2CO[C@@H]1CN(C)Cc1ccc(C(F)(F)F)cc1,nt,i,i,nt,nt,nt,nt
O=C(Nc1ccccc1F)N1CCCCN2[C@H](CO)[C@@H](c3ccc(C#Cc4ccccc4)cc3)[C@@H]2C1,i,i,i,nt,nt,nt,nt
O=C(N[C@H]1CC[C@@H](CCn2cc(C3(O)CCCC3)nn2)O[C@H]1CO)C1CCCCC1,i,i,i,nt,nt,nt,nt
Cc1ccc(-c2ccc3c(c2)O[C@@H](CN(C)C(=O)C2CCCCC2)[C@@H](C)CN([C@@H](C)CO)S3(=O)=O)cc1,124.8,nt,i,99.8,i,i,105.9
